Structures can show the parent of a compound that is named as a salt. ± gives the standard deviation of the averaged measurements.
Columns and labels:
Experiment in all cases: growth (OD600 after 10 h); higher = more growth (less inhibition)
[1] = test system: E. coli TESEC Alr+ wild-type control; settings: compound 0.1 mM; raw OD600 reference: median of DMSO wells 0.241, cell-free background 0.041
Protocol: (§1)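 TESEC Mtb Alr E. coli, or the Alr+ wild-type control, in 384-well plates with Prestwick library compounds at 0.1 mM and 1% DMSO, across arabinose induction levels of 1E3 to 1E7 nM. Growth is read as OD600 after 10 h at 37 °C in triplicate biological replicates.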

E. coli TESEC Mtb Alr [2] = settings: compound 0.1 mM
Protocol: as §1

E. coli TESEC Mtb Asd = settings: compound 0.1 mM
Protocol: (§2)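 TESEC E. coli strains in which the native enzyme is deleted and replaced by arabinose-inducible Mtb Asd, DapB, CysH or TrpD, each grown in its selective medium. Strains were screened against the Prestwick library at 0.1 mM and 1% DMSO in 384-well format at low and high arabinose induction. Growth is read as OD600 after 10 h in triplicate.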

E. coli TESEC Mtb DapB = settings: compound 0.1 mM
Protocol: as §2

[3] = test system: E. coli TESEC Alr+ wild-type control; settings: compound 0.1 mM; raw OD600 reference: median of DMSO wells 0.49, cell-free background 0.052
Protocol: (§3)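 TESEC Mtb Alr E. coli (ΔaraC ΔtolC ΔentC Δalr ΔdadX, arabinose-inducible Mtb Alr) or the Alr+ wild-type control strain, grown in defined M9-fructose medium without D-alanine in 96-well plates with Prestwick library compounds at 0.1 mM and 1% DMSO. Low Alr induction is 0.1 µM arabinose and high induction is 10 mM arabinose.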

E. coli TESEC Mtb Alr [4] = settings: compound 0.1 mM; remark: listed apart in the source
Protocol: as §3

[5] = arabinose 1000 nM, raw OD600 reference: median of DMSO wells 0.294, cell-free background 0.041
[6] = arabinose 10000 nM, raw OD600 reference: median of DMSO wells 0.264, cell-free background 0.041
[7] = arabinose 100000 nM, raw OD600 reference: median of DMSO wells 0.201, cell-free background 0.041
[8] = arabinose 1000000 nM, raw OD600 reference: median of DMSO wells 0.193, cell-free background 0.041
[9] = arabinose 10000000 nM, raw OD600 reference: median of DMSO wells 0.146, cell-free background 0.041
[10] = arabinose induction (level): High, raw OD600 reference: median of DMSO wells 0.331, cell-free background 0.041
[11] = arabinose induction (level): Low, raw OD600 reference: median of DMSO wells 0.417, cell-free background 0.041
[12] = arabinose induction (level): High, raw OD600 reference: median of DMSO wells […], cell-free background 0.041
[13] = arabinose induction (level): Low, raw OD600 reference: median of DMSO wells 0.227, cell-free background 0.041
[14] = arabinose 100 nM, raw OD600 reference: median of DMSO wells 0.413, cell-free background 0.052
[15] = arabinose 10000000 nM, raw OD600 reference: median of DMSO wells […], cell-free background 0.052

SMILES	growth [1]	growth (E. coli TESEC Mtb Alr [2]; [5])	growth (E. coli TESEC Mtb Alr [2]; [6])	growth (E. coli TESEC Mtb Alr [2]; [7])	growth (E. coli TESEC Mtb Alr [2]; [8])	growth (E. coli TESEC Mtb Alr [2]; [9])	growth (E. coli TESEC Mtb Asd; [10])	growth (E. coli TESEC Mtb Asd; [11])	growth (E. coli TESEC Mtb DapB; [12])	growth (E. coli TESEC Mtb DapB; [13])	growth [3]	growth (E. coli TESEC Mtb Alr [4]; [14])	growth (E. coli TESEC Mtb Alr [4]; [15])
CC1CNc2c(cccc2S(=O)(=O)N[C@@H](CCCNC(=N)N)C(=O)N2CC[C@@H](C)C[C@@H]2C(=O)O)C1 (stereo partly specified) [Argatroban]	0.211 ± 0.0062	0.288 ± 0.0078	0.257 ± 0.0085	0.222 ± 0.014	0.182 ± 0.012	0.144 ± 0.0053	0.348 ± 0.096	0.395 ± 0.048	0.181 ± 0.0099	0.197 ± 0.016	0.429 ± 0.019	0.404 ± 0.011	0.369 ± 0.016
CC(=O)Oc1ccccc1C(=O)Oc1ccccc1C(=O)O [Acetylsalicylsalicylic acid]	0.253 ± 0.0046	0.275 ± 0.0063	0.266 ± 0.016	0.203 ± 0.011	0.181 ± 0.0064	0.142 ± 0.0078	0.325 ± 0.1	0.421 ± 0.069	0.19 ± 0.014	0.209 ± 0.0043	0.449 ± 0.04	0.4179 ± 0.0027	0.352 ± 0.023
CC(C)[N+](C)(CCOC(=O)C1c2ccccc2Oc2ccccc21)C(C)C [Propantheline bromide]	0.169 ± 0.0072	0.231 ± 0.025	0.269 ± 0.0034	0.155 ± 0.0034	0.153 ± 0.0025	0.132 ± 0.0019	0.233 ± 0.051	0.417 ± 0.047	0.156 ± 0.011	0.17 ± 0.0089	0.644 ± 0.057	0.406 ± 0.011	0.32773 ± 0.00025
OCCN1CCN(CCCN2c3ccccc3Sc3ccc(Cl)cc32)CC1 [Perphenazine]	0.0416 ± 0.00046	0.0411 ± 0.00082	0.0422 ± 0.00061	0.0431 ± 0.0021	0.04167 ± 0.00035	0.0462 ± 0.00053	0.0588 ± 0.0034	0.0626 ± 0.0018	0.0511 ± 0.001	0.0954 ± 0.078	0.0523 ± 0.0019	0.285 ± 0.2	0.0538 ± 0.00074
CC(N)C12CC3CC(CC(C3)C1)C2 (stereo unspecified) [Rimantadine Hydrochloride]	0.228 ± 0.0089	0.293 ± 0.0047	0.2629 ± 0.0005	0.207 ± 0.025	0.18 ± 0.0024	0.151 ± 0.006	0.209 ± 0.019	0.497 ± 0.07	0.195 ± 0.021	0.232 ± 0.025	0.583 ± 0.077	0.407 ± 0.009	0.345 ± 0.011
CC1(C)S[C@@H]2[C@H](NC(=O)[C@H](NC(=O)N3CCNC3=O)c3ccccc3)C(=O)N2[C@H]1C(=O)O [Azlocillin sodium salt]	0.238 ± 0.0043	0.312 ± 0.008	0.276 ± 0.0051	0.177 ± 0.0081	0.195 ± 0.013	0.152 ± 0.015	0.31 ± 0.035	0.442 ± 0.025	0.177 ± 0.015	0.222 ± 0.031	0.631 ± 0.06	0.403 ± 0.017	0.361 ± 0.013
COCCc1ccc(OCC(O)CNC(C)C)cc1 (racemic) [Metoprolol-(+,-) (+)-tartrate salt]	0.225 ± 0.0047	0.306 ± 0.018	0.266 ± 0.014	0.203 ± 0.013	0.199 ± 0.0081	0.141 ± 0.0035	0.311 ± 0.028	0.466 ± 0.038	0.214 ± 0.031	0.236 ± 0.0073	0.494 ± 0.11	0.399 ± 0.008	0.3498 ± 0.0028
COC(=O)C1=C(C)NC(C)=C(C(=O)OCC(C)C)C1c1ccccc1[N+](=O)[O-] (stereo unspecified) [Nisoldipine]	0.0411 ± 0.00044	0.189 ± 0.022	0.1989 ± 0.0016	0.133 ± 0.0061	0.101 ± 0.011	0.112 ± 0.0029	0.0578 ± 0.0013	0.0593 ± 0.0039	0.122 ± 0.0061	0.114 ± 0.0044	0.433 ± 0.007	0.386 ± 0.0062	0.223 ± 0.012
CCN1CCC[C@H]1CNC(=O)c1c(O)c(Cl)cc(Cl)c1OC [Raclopride]	0.173 ± 0.014	0.16 ± 0.01	0.148 ± 0.017	0.14 ± 0.014	0.107 ± 0.0082	0.172 ± 0.0058	0.13 ± 0.013	0.133 ± 0.014	0.173 ± 0.013	0.166 ± 0.019	0.391 ± 0.075	0.395 ± 0.038	0.175 ± 0.027
CCCCC[C@H](O)/C=C/[C@H]1[C@H](O)CC(=O)[C@@H]1CCCCCCC(=O)O [Alprostadil]	0.215 ± 0.0055	0.284 ± 0.0052	0.23 ± 0.0057	0.176 ± 0.0091	0.163 ± 0.0042	0.126 ± 0.0061	0.243 ± 0.046	0.279 ± 0.082	0.154 ± 0.008	0.177 ± 0.032	0.503 ± 0.07	0.364 ± 0.018	0.299 ± 0.017
CCN1CCC[C@H]1CNC(=O)c1c(OC)ccc(Br)c1OC [Remoxipride Hydrochloride]	0.256 ± 0.007	0.304 ± 0.016	0.259 ± 0.004	0.192 ± 0.0085	0.184 ± 0.0027	0.136 ± 0.0041	0.288 ± 0.032	0.445 ± 0.015	0.195 ± 0.0092	0.218 ± 0.039	0.588 ± 0.039	0.416 ± 0.017	0.338 ± 0.039
CC1(C)S[C@@H]2[C@H](NC(=O)[C@H](C(=O)O)c3ccsc3)C(=O)N2[C@H]1C(=O)O [Ticarcillin sodium]	0.256 ± 0.0056	0.296 ± 0.0051	0.28 ± 0.0035	0.2 ± 0.031	0.226 ± 0.0051	0.142 ± 0.0031	0.331 ± 0.056	0.305 ± 0.0068	0.178 ± 0.0019	0.196 ± 0.019	0.577 ± 0.095	0.419 ± 0.0051	0.354 ± 0.0093
C#CCN(C)CCCOc1ccc(Cl)cc1Cl [Clorgyline hydrochloride]	0.14 ± 0.0066	0.168 ± 0.0046	0.175 ± 0.0062	0.174 ± 0.0076	0.0744 ± 0.0031	0.133 ± 0.011	0.25 ± 0.093	0.21 ± 0.04	0.158 ± 0.013	0.208 ± 0.016	0.458 ± 0.027	0.392 ± 0.0072	0.222 ± 0.016
CCN(CC)CCc1nc(-c2ccccc2)no1 [Oxalamine citrate salt]	0.23 ± 0.012	0.273 ± 0.021	0.27 ± 0.0036	0.187 ± 0.0043	0.187 ± 0.0094	0.135 ± 0.0019	0.307 ± 0.045	0.332 ± 0.031	0.186 ± 0.0074	0.216 ± 0.013	0.537 ± 0.036	0.406 ± 0.011	0.343 ± 0.015
O=c1[nH]c(=O)n(C2CCCO2)cc1F (stereo unspecified) [Tegafur]	0.2441 ± 0.0016	0.284 ± 0.0093	0.2613 ± 0.001	0.208 ± 0.0031	0.224 ± 0.013	0.135 ± 0.0053	0.366 ± 0.03	0.359 ± 0.091	0.2018 ± 0.0016	0.23 ± 0.032	0.586 ± 0.12	0.407 ± 0.011	0.346 ± 0.011
COc1cc2nc(N3CCN(C(=O)C4COc5ccccc5O4)CC3)nc(N)c2cc1OC (stereo unspecified) [Doxazosin mesylate]	0.054 ± 0.0033	0.047 ± 0.002	0.0476 ± 0.00044	0.0463 ± 0.0012	0.04047 ± 5.8e-05	0.0449 ± 0.0026	0.092 ± 0.023	0.0521 ± 0.004	0.194 ± 0.015	0.208 ± 0.038	0.0495 ± 0.0017	0.277 ± 0.2	0.0514 ± 0.0015
Cc1cc(C)nc(NS(=O)(=O)c2ccc(N)cc2)n1 [Sulfamethazine sodium salt]	0.242 ± 0.0082	0.293 ± 0.015	0.252 ± 0.013	0.215 ± 0.016	0.165 ± 0.0038	0.142 ± 0.0032	0.408 ± 0.021	0.449 ± 0.042	0.191 ± 0.0082	0.269 ± 0.022	0.482 ± 0.088	0.413 ± 0.012	0.335 ± 0.0075

Reference: the supplement of paper PMC9262897, “Low-cost anti-mycobacterial drug discovery using engineered E. coli” (Nature Communications, 2022)
